Inconclusive results are not listed. Values without a mark were called inactive. The source made the active and inactive calls. Calls come from the whole dose curve; as a rule, active = well fitted inhibition curve with a large enough effect; inconclusive = small, poorly fitted or top-dose-only effect; inactive = flat fitted curve, though single readings scatter. Where a SMILES comes first, the peptide text is derived from it.
Assay: Confirmatory screen GU Rhodamine qHTS for Zika virus inhibitors qHTS (AID 1347157); note: nearly all actives have a fitted effect of over 70% in size;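 for activity change, negative = inhibition: plate controls were no-inhibitor wells for no effect and no-enzyme wells for full effect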
Conditions: purified enzyme assay, Rhodamine110 substrate fluorescence, 15 min; series mostly up to 114 µM
Summary of the method: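 A qHTS format was used, with compound concentrations ranging up to 114 microM. Each compound was preincubated with 25 nM NS2B-NS3 protease, and the substrate was then added at 1.5 microM. Curves were fitted with a 4-parameter Hill model.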
Potency is the fitted concentration of half-maximal effect.

| Structure (SMILES) | Potency | activity change, negative = inhibition |
| --- | --- | --- |
| CC(C)CC(c1c(O)c(C=O)c(O)c(C=O)c1O)C1CCC(C)(O)C2CC(C(C)(C)O)CCC12C (stereo not given) | 3.41 µM (active) |  |
| CC1(C)CC[C@]2(C(=O)O)CC[C@]3(C)C(=CCC4[C@@]5(C)CC[C@H](O[C@@H]6O[C@H](C(=O)O)[C@@H](O)[C@H](O)[C@H]6O)C(C)(C)C5CC[C@]43C)C2C1 (stereo not given in full) | 5.84 µM (active) |  |
| CC1C(O)C(O)C2C(C(=O)OCCc3ccc(O)cc3)=COC(O[C@@H]3O[C@H](CO)[C@@H](O)[C@H](O)[C@H]3O)C12 (stereo not given in full) | 8.57 µM (active) |  |
| CSCC[C@H](NC(=O)[C@H](CO)NC(=O)[C@H](CCC(=O)O)NC(C)=O)C(=O)N[C@H](C=O)CC(=O)O (Ac-ESMD-aldehyde) |  | 8.12% [at 22 µM] |
| CCc1nnc(NS(=O)(=O)c2ccc(NC(=S)NC(=O)/C=C/c3ccc(F)cc3)cc2)s1 | 2.78 µM (active) |  |
